# PubChem BioAssay (NCI)
# About 83,000 compounds went through this panel and 20% of them were active in at least one assay; those are over-represented in the sample as a whole.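 Step 1: grow cells in 96-well plates. Step 2: add test compound at a single concentration. Step 3: incubate 48 h. Step 4: record percent growth.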 Active and inactive are the calls of the source. Rule for the calls: active = growth percent below 10; inactive = the rest.
# System: SNB-19 CNS
# Test: NCI-60 one-dose screen, 48 h (100 = growth as untreated, 0 = no growth, -100 = all killed)
# Settings: 10 µM unless noted
row,Compound,growth
1,COc1ccc(/C=C2\C(=O)N=C3N2NC(c2cc(Br)ccc2O)C=C(C)N3c2ccccc2)cc1 (stereo unspecified),93.8% (inactive)
2,O=C(NCCCCNC(=O)OCc1ccc2c(Cl)cc(Cl)c(O)c2n1)OCc1ccc2c(Cl)cc(Cl)c(O)c2n1,62.7% (inactive)
3,CCCCCCCCCCCCCCCCCCOc1ccccc1CC(=O)NCC[N+]1(C)CCCC1,35.2% (inactive)
4,C=C1CC[C@@H]2[C@](C)(COC(C)=O)[C@H](OC(C)=O)CC[C@@]2(C)[C@@H]1CC(Sc1ccccc1)C1=CCOC1=O (stereo partly specified),51.8% (inactive)
5,COc1cc(CNS(=O)(=O)c2ccc(C)cc2)ccc1OCc1cn(-c2ccc(Br)cc2)nn1,104% (inactive)
6,CC(=O)Cc1nsc(NC(=O)c2cc(-c3cc(Cl)cc(Cl)c3)oc2C)n1,101% (inactive)

# System: U251 CNS
# Test: as above
# Settings: 10 µM unless noted
row,Compound,growth
1,COc1ccc(C(=O)Nc2ncc(Cc3cccc(Cl)c3)s2)cc1OC,28.4% (inactive)
2,CN[C@]12CC3(C=CC(=O)C=C3)O[C@@]1(Cc1ccc(OC)cc1)N(C)C(=O)N2,10.9% (inactive)
3,Cc1nc2c(=O)[nH]c(SCC(=O)Nc3cccc(F)c3)nc2[nH]c1=O,106% (inactive)
4,O=S(=O)(Nc1ccc(Cl)cc1)c1ccc(-c2cnc(C3CC3)o2)cc1,24.4% (inactive)
5,C=CCn1c(SCC(=O)Nc2ccc(C(=O)/C=C/c3ccc(Cl)cc3)cc2)nnc1-c1cc(-c2ccc(S(N)(=O)=O)cc2)nc2ccccc12,71.2% (inactive)
6,CCN1C(=O)N(CC)C2C1NN=c1s/c(=C\c3ccc(Cl)cc3Cl)c(=O)n12 (stereo unspecified),11% (inactive)
7,COC(=O)[C@H]1CCCN1C[C@@H](O)CN1C(=O)/C(=C\c2cc(OC)c(OC)c(OC)c2)c2ccccc21,87.3% (inactive)
8,CN(C)CCCC1(c2ccc(F)cc2)OCc2cc(-c3cccc4[nH]ccc34)ccc21 (stereo unspecified),-24.1% (active)
9,O=C1Nc2ccc(Br)cc2/C1=N/c1n[nH]c(=S)s1,96.2% (inactive)
10,CCOC(=O)c1cc(-c2ccc([N+](=O)[O-])cc2)n(-c2ccc(C(=O)O)c(O)c2)c1C,70.9% (inactive)
11,COc1ccc(-c2nn(-c3ccccc3)cc2/C=C2/SC(=S)N(C)C2=O)cc1,8.95% (active)
12,O=C1c2cccnc2C(=O)c2c1c(C(=O)NCCn1ccnc1)c1ccccn21,13% (inactive)
13,N#C/C(=C\c1ccc2ccccc2c1)c1cc2ccccc2[nH]1,27.8% (inactive)
14,Cc1noc(C)c1C(=O)OCc1coc2ccccc2c1=O,72.8% (inactive)
15,CN(C)CCNc1nc2c3cc(Cl)ccc3nn2c2ccccc12,49.5% (inactive)
16,CC(=O)N1N=C(c2ccc(Nc3nc(Nc4ccc(Cl)cc4)nc(Nc4ccc(Cl)cc4)n3)cc2)CC1c1ccco1 (stereo unspecified),81.7% (inactive)
17,CSc1nc2sc3c(c2c(=O)n1-c1ccc([N+](=O)[O-])cc1)CCCCC3,84.5% (inactive)
18,Cc1cc(N)c2cc(NC(=O)/C=C\c3ccccc3Cl)ccc2n1,-85.9% (active)
19,CCN(C(=O)N1CCN(c2cc3c(cc2F)c(=O)c(C(=O)O)cn3C2CC2)CC1)c1nc(-c2ccc(Cl)cc2)cs1,15.1% (inactive)
20,COC(=O)c1cc(-c2ccc(S(C)(=O)=O)cc2)[nH]c1N/N=C/c1c(Cl)cccc1Cl,26.8% (inactive)

row,Compound,growth
1,NC(=O)c1c(NC(=O)c2ccccc2)sc2c1CCC(=O)C2,17.6% (inactive)
2,Cc1ccc(C2=Nc3c(N)ncnc3NC(c3ccc4c(c3)OCO4)C2)cc1 (stereo unspecified),46.9% (inactive)
3,COc1ccc(-c2nc(SCC(C)C)nc(N/N=C\c3ccc(F)cc3)c2C#N)cc1,94.5% (inactive)
4,COc1ccc(C(c2cc(OC)c(OC)c(OC)c2)N2CCN(c3ccccc3)CC2)cc1 (stereo unspecified),96.4% (inactive)
5,CCCC(=O)NC(c1ccc2c(c1)OCO2)c1ccc2cccnc2c1O (stereo unspecified),14.5% (inactive)
6,OCCNCCCOc1ccc2ncnc(Nc3ccc(Oc4cccc(C(F)(F)F)c4)c(Cl)c3)c2c1,3.99% (active)
7,COC(=O)CCC(=O)C(=O)OC,3.32% [10 mM] (active)
8,CS(=O)(=O)Nc1cc(-c2ccc3ncnc(Nc4c(Cl)ccc5c4OCO5)c3c2)cnc1Cl,-30.4% (active)
9,O=C1c2c(c3c4ccc(Br)cc4oc3c3[nH]c4ccccc4c23)C(=O)N1O,22.8% (inactive)
10,O=C1/C(=C/c2ccc(-c3ccc(Br)cc3)o2)SC(=S)N1CCc1ccc(O)cc1,78.9% (inactive)
11,CCN(CC)CCSc1nc(-c2ccccc2)c(C#N)c(=O)[nH]1,105% (inactive)
12,O=C(CCCCCCN1CC(=O)N2[C@H](c3cc(Br)cs3)c3[nH]c4ccccc4c3C[C@H]2C1=O)NO,33.3% (inactive)
13,C#Cc1cccc(Nc2ncnc3ccc(-c4cnc(N)nc4)cc23)c1,54.7% (inactive)
14,O=C(c1ccc(Cl)cc1)N1CCN(c2ccnc3cc(Cl)ccc23)CC1,78.7% (inactive)
15,COc1ccc(/C=C2\C(=O)N=C3N2NC(c2cc(Br)ccc2O)C=C(C)N3c2ccccc2)cc1 (stereo unspecified),93.8% (inactive)
16,O=C(NCCCCNC(=O)OCc1ccc2c(Cl)cc(Cl)c(O)c2n1)OCc1ccc2c(Cl)cc(Cl)c(O)c2n1,9.05% (active)
17,CCCCCCCCCCCCCCCCCCOc1ccccc1CC(=O)NCC[N+]1(C)CCCC1,6.79% (active)
18,C=C1CC[C@@H]2[C@](C)(COC(C)=O)[C@H](OC(C)=O)CC[C@@]2(C)[C@@H]1CC(Sc1ccccc1)C1=CCOC1=O (stereo partly specified),22.9% (inactive)
19,COc1cc(CNS(=O)(=O)c2ccc(C)cc2)ccc1OCc1cn(-c2ccc(Br)cc2)nn1,101% (inactive)
20,CC(=O)Cc1nsc(NC(=O)c2cc(-c3cc(Cl)cc(Cl)c3)oc2C)n1,93.2% (inactive)
